# Experimental data: PubChem BioAssay (Tox21)
# Records with an inconclusive call do not appear. The source made the active and inactive calls. The call rests on the fitted dose curve; in most records, active means well fitted cell-killing curve with a large enough effect in the repeat runs; inconclusive means weak or mixed curves; inactive means flat fitted curve, though single readings scatter.
# Assay: qHTS RealTime-Glo MT Cell Viability Assay in HepG2 cells - 32 hour (AID 1224877); further: nearly all actives have a fitted effect of over 55% in size
# Conditions: RealTime-Glo luminescence; series mostly up to 76.8 µM
# Source text: U.S. Tox21 Program National Center for Advancing Translational Sciences [NCATS] NIH Chemical Genomics Center [NCGC] U.S. Environmental Protection Agency [EPA] National Institutes of Environmental Health Sciences [NIEHS] National Toxicology Program [NTP] U.S. Food and Drug Administration [FDA] Tox21 Assay Overview: Measure of cell viability is critical in the cell-base assay. Analysis of cell viability is necessary for the characterization of cell responses to cytotoxic drugs and environmental stress. A RealTime-Glo MT Cell Viability Assay to monitor cell viability in real time of continues cell culture during 40 hours of compound treatment was used to screen Tox21 10K library compounds in HepG2 cells. The RealTime-Glo MT Cell Viability Assay is a nonlytic, homogeneous, bioluminescent method to measure cell viability in real time using a simple, plate-based method. The assay involves adding NanoLuc luciferase and a cell-permeant prosubstrate to cells in culture. Viable cells reduce the proprietary prosubstrate to generate a substrate for NanoLuc luciferase. This substrate diffuses from cells into the surrounding culture medium, where it is rapidly used by the NanoLuc Enzyme to produce a luminescent signal. The signal correlates with the number of viable cells, making the assay well suited for cytotoxicity studies.
# Tox21 Assay Protocol Summary: The mixture of HepG2 cell suspension and reagents were dispensed at 600cells/6 ul/well in 1536-well tissue culture treated black solid bottom plates using a Multidrop dispenser. After the assay plates were incubated at a 37 C/5% CO2 incubator for 5 hours, 23 nL of compounds dissolved in DMSO, positive and negative controls was transferred to the assay plate by a pintool work station. The plates were incubated at 37 C for 40 hours. The luminescence intensity were measured at 0h, 8h, 16h, 24h, 32h and 40h time points using ViewLux plate reader during compound treatment.
row,Structure (SMILES),outcome
1,C=C(C)CCl,inactive
2,CC(C)C1(C)N=C(c2nc3ccccc3cc2C(=O)O)NC1=O (stereo not given),inactive
3,Clc1cccc(Cl)c1Cl,inactive
4,CN1C(=O)CN=C(c2ccccc2)c2cc(Cl)ccc21,inactive
5,CCCC1COC(Cn2cncn2)(c2ccc(Cl)cc2Cl)O1 (stereo not given),inactive
6,Cc1cc(-c2cc(C)c(N)c(C)c2)cc(C)c1N,inactive
7,NCC(O)c1ccc(O)cc1 (stereo not given),inactive
8,C=CCO,inactive
9,COC(=O)NC(=S)Nc1ccccc1NC(=S)NC(=O)OC,inactive
10,CC(C)C#N,inactive
11,CC(C)(Cl)Cl,inactive
12,CC1C=[C-]C=C1.[C-]#[O+].[C-]#[O+].[C-]#[O+].[Mn],inactive
13,CNC(=O)Oc1ccccc1OC(C)C,inactive
14,O=S(=O)(c1ccc(O)cc1)c1ccc(O)cc1,inactive
15,CCC(C)(CC)c1cc(NC(=O)c2c(OC)cccc2OC)on1,inactive
16,NCCc1ccc(O)cc1,inactive
17,CCN(CC)c1ccccc1,inactive
18,CCCCN(CCCC)SN(C)C(=O)Oc1cccc2c1OC(C)(C)C2,inactive
19,Cc1cc(Cl)ccc1O,inactive
20,CCc1cccc(C)c1N(C(=O)CCl)C(C)COC (stereo not given),inactive

row,Structure (SMILES),outcome
1,ClCCBr,inactive
2,BrCCBr,inactive
3,Nc1ccc(Br)cc1,inactive
4,Cc1ccc(N)cc1N,inactive
5,Nc1ccccc1C(=O)O,inactive
6,[O-][Cl+2]([O-])O,inactive
7,OC(O)C(Cl)(Cl)Cl,inactive
8,OCCN(CCO)CCO,inactive
9,O=NN1CCCCCCC1,inactive
10,CC(C)OC(=O)Nc1cccc(Cl)c1,inactive
11,Cc1ccccc1O,inactive
12,Oc1ccccc1Cl,inactive
13,CCCCOC(=O)c1ccccc1C(=O)OCCCC,inactive
14,CC(C#N)CCC#N (stereo not given),inactive
15,Cc1cccc([N+](=O)[O-])c1,inactive
16,CC(Oc1ccc(Cl)cc1Cl)C(=O)O (stereo not given),inactive
17,CCCCCCCCCl,inactive
18,CCNc1nc(NC(C)C)nc(SC)n1,inactive
19,CCCCCOC(=O)c1ccccc1C(=O)OCCCCC,inactive
20,CCCN(CCC)N=O,inactive
